Our source for the inhibition values is PubChem BioAssay AID2540 (Sanford-Burnham Center for Chemical Genomics, 2010).

Molecules are shown by their SMILES. The campaign covered roughly 330,000 compounds. About 4,100 (1.2%) were called active. Cut-off read from the data, not from the text of the source: active = inhibition above about 50%; inactive = the rest. The full list was thinned out, with actives kept by preference.

The target in the assay is Sentrin-specific protease 8 (Homo sapiens) (UniProt Q96LD8). In words: SENP8 protease inhibitors, primary screen, biochemical, luminescence (AID 2540). The following applies: purified SENP8, Z-RLRGG-aminoluciferin cleavage, at 10 µM, active compounds read high.
Sentrin-specific protease 8 (Homo sapiens), sequence (Q96LD8 whole entry, looked up): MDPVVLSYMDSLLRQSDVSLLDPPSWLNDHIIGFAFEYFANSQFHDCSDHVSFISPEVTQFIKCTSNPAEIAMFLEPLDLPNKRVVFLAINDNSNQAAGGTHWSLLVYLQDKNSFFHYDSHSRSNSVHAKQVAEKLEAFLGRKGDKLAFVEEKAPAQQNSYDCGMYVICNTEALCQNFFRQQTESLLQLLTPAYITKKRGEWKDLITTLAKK
Regarding `O=C(Nc1nnc(C2CC2)s1)c1cc(Cl)sc1Cl`, the inhibition was -4.61% (inactive).
As to `CSC1=N/C(=C\C=C\c2cccs2)C(=O)S1`, the inhibition is 53.6% (active).
For `CC1=C2C(=O)OC(c3ccoc3)C2(C)CCC1` (stereo not given) the value was -1.03% (inactive); for `O=C(c1ccccc1)C(Cn1cncn1)C(Sc1ccccc1)c1ccccc1` (stereo not given), -0.476% (inactive).
With `O=C(NCc1ccccc1Cl)C1CCCN1S(=O)(=O)c1ccc(F)cc1` (stereo not given), the inhibition is -7.31% (inactive).
Turning to `Cc1cccc(C(=O)Nc2nnc(S(=O)(=O)N3CCCCCC3)s2)c1`, the inhibition was 18.3% (inactive).
Then `c1ccc(-c2noc(-c3cccs3)n2)nc1`, with 88.9% (active).
For `COCCN(CCOC)S(=O)(=O)NC[C@H]1O[C@@H](n2cnc3c(N)ncnc32)[C@H](O)[C@@H]1O` the value was 3.39% (inactive); for `Cc1ccc(-c2nc(CSCC(=O)NC3CCN(Cc4ccccc4)CC3)c(C)o2)cc1`, -1.87% (inactive); for `COc1ccc(S(=O)(=O)Nc2ccc(F)cc2)c(C)c1C`, 3.56% (inactive).
For `CCN1C(=O)c2cccc3c(S(=O)(=O)Nc4ccccc4O)ccc1c23` the value was 6.13% (inactive); for `CC(C(=O)N1CCOCC1)N1c2cccc3cccc(c23)S1(=O)=O` (stereo not given), 3.41% (inactive); for `O=C(Nc1nc2ccc([N+](=O)[O-])cc2s1)c1ccncc1`, 87.5% (active).
In the case of `Cc1ccc(/C(N)=N/OC(=O)COc2ccc(Cl)c(C)c2)cc1`, the inhibition was -7.2% (inactive).
For `Cc1ccsc1C(=O)NC1CCCCC1C` (stereo not given) the value was -2.42% (inactive); for `CCc1ccc2oc(-c3ccc(N)cc3)nc2c1`, 89.6% (active); for `O=C(NCC1CC1)c1onc(CSc2ccccc2)c1C(=O)NCC1CC1`, 1.24% (inactive).
`O=C(Nc1ccccc1)c1cc2ccccc2[nH]1`: the inhibition was 72% (active).
As for `Cc1ccc(O)c(NC(=S)NC(=O)COc2ccc(Br)cc2)c1`, the inhibition is -5.01% (inactive).
For `Cc1cnc(NC(=O)C2CCCC2)s1` the value was -0.598% (inactive); for `Cc1ccc(NC(=O)c2ccc(S(=O)(=O)NCC3CCCO3)cc2)cc1C` (stereo not given), 9.11% (inactive); for `Cc1ccc(Nc2nc(Cl)c(C=O)s2)cc1`, 67.8% (active).
Then `CNC(=O)c1cc2c(ccc3ccccc32)oc1=N`, with -3% (inactive).
Regarding `CC1(C)C/C(=N/Nc2ccc([N+](=O)[O-])cc2[N+](=O)[O-])C(C)(C)O1`, the inhibition was -5.03% (inactive).
For `c1ccc2sc(NN=C3CCCC3)nc2c1` the value was 72% (active); for `CC(=O)NNc1cc(=O)c2c(=O)n(C)c(=O)n(C)c2[nH]1`, 5.83% (inactive).
As for `Cc1ccc2nc(/C(C#N)=C\c3ccc(OC(=O)c4cccs4)cc3)[nH]c2c1`, the inhibition was 3.01% (inactive).
Regarding `CCCN1CC=C2C(C#N)=C(N)C(C#N)(C#N)C(c3cc(OC)ccc3OC)C2C1` (stereo not given), the inhibition was 0.594% (inactive).
As to `N#Cc1ccccc1NC(=O)c1ccc2c(c1)OCO2`, the inhibition was 0.633% (inactive).
Then `CC(C)(C)SCCNC(=O)c1cccc([N+](=O)[O-])c1`, with -0.846% (inactive).
Then `O=C(c1ccc(F)cc1)n1c(=S)nc2ccccn21`, with 64.1% (active); and `COc1ccc(-c2csc(Nc3ccccn3)n2)cc1`, with 85.4% (active).
Regarding `Cc1cc(C)c(C#N)c(SCS(=O)c2ccc(C(C)(C)C)cc2)n1` (stereo not given), the inhibition is -4.22% (inactive).
Regarding `Cn1ncc(Br)c1C(=O)NCc1cccs1`, the inhibition was -2.84% (inactive).
Consider `COc1cccc2sc(Nc3nc(C)c(C(C)=O)s3)nc12`, for which the inhibition is 66.7% (active).
Then `CCCCNC(=O)N1CCN(S(C)(=O)=O)CC1`, with -11% (inactive); and `CC(C)[C@H](NC(=O)N1c2ccccc2NC(=O)[C@@H]1C(C)C)C(=O)N[C@H](C(=O)O)c1ccccc1`, with -11.1% (inactive).
Then `CC(C)CC(=O)NC(=S)Nc1ccc(F)cc1F`, with 3.9% (inactive); and `CCn1nc(C)c(/C=N/NC(=O)Cc2ccc(Cl)cc2)c1C`, with -9.56% (inactive); and `Brc1ccc(-c2noc(-c3ccccc3)n2)o1`, with 73% (active).
As to `COc1ccccc1NC(=O)C1=C(C)Nc2nc3ccccc3n2C1c1cccs1` (stereo not given), the inhibition was -5.43% (inactive).
Then `Cc1cccc(NC(=O)Nc2ccc3c(c2)OCO3)n1`, with 13.3% (inactive); and `CCCc1cc(C(=O)Nc2ccc(Cl)cn2)cs1`, with 66.2% (active); and `Cc1ccc(N(C(=O)c2ccc(S(=O)(=O)N(C)C)cc2)C2C=CS(=O)(=O)C2)cc1` (stereo not given), with -5.23% (inactive).
With `COc1ccccc1C1=CC(=O)C[C@H](c2ccc(F)cc2)C1`, the inhibition was -4.36% (inactive).
For the molecule `CCOC(=O)c1ccc(Nc2cc(C)nc3nc(C)nn23)cc1`, the inhibition was 7.18% (inactive).
With `COc1ccc2c(c1OC)C(=O)OC2Nc1nc(-c2ccccc2)cs1` (stereo not given), the inhibition is 1.85% (inactive).
Then `CCc1ccc(NC(=O)COC(=O)c2cccs2)cc1`, with 11.2% (inactive).
For `CCC(C)NC(=O)/C=C/c1ccc(S(=O)(=O)NCc2ccco2)cc1` (stereo not given) the value was -7.51% (inactive); for `Cc1cc(Nc2cc(N3CCN(C)CC3)nc(Sc3ccc(NC(=O)C4CC4)cc3)n2)n[nH]1`, -3.96% (inactive); for `Clc1ccc(-n2nnnc2-c2cnc(-c3ccccn3)nc2-c2cccs2)cc1`, -4.12% (inactive).
As to `O=C(Nc1sc2c(c1C(=O)O)CCC2)c1ccccc1F`, the inhibition is 86.7% (active).
For `O=C(NCCOc1cccnc1)c1ccc(OC2CCN(Cc3ccccn3)CC2)cc1` the value was -5.27% (inactive); for `Cc1c(-c2ccccc2)n[nH]c1C(=O)N=Nc1c(O)[nH]c2ccccc12`, 21.6% (inactive); for `CN(C(=O)CSc1nncc2ccccc12)C1CCCCC1`, -9.8% (inactive).
For `O=c1c2c(nc3cc(-c4cccc(Cl)c4)[nH]n13)CCCC2` the value was 61.8% (active).
Then `CN(CC(=O)Nc1ccc(Cl)cc1)CC(=O)Nc1cccc2ccccc12`, with -2.39% (inactive); and `O=C(c1ccco1)N1CCN(C(=S)Nc2cc(F)cc(F)c2)CC1`, with 2.74% (inactive).
For the molecule `O=C(C[C@@H]1C/C=C\CCC(=O)OC[C@@H]2CCCN2C1=O)NCCO`, the inhibition is -14.7% (inactive).
Consider `Cc1ccc(Nc2nc(C)cc(C)c2C(N)=O)cc1`, for which the inhibition was 5.13% (inactive).
In the case of `CCOc1ccc(N/C=C/C(=O)c2cc(OC)c(OC)c(OC)c2)cc1`, the inhibition was -9.53% (inactive).
Regarding `CC(CNc1ccc([N+](=O)[O-])cc1)NC(=O)c1ccccc1Br` (stereo not given), the inhibition is 0% (inactive).
As for `Cc1cc(=O)oc2c(C(=O)c3ccccc3)c(OCC(N)=O)ccc12`, the inhibition is 5.39% (inactive).
For `Cc1ccc(-c2nc(-c3ccncc3)no2)c(C)c1` the value was 42.8% (inactive); for `CCCCCc1ccc(-c2cn(Cc3ccc4ccccc4c3)nn2)cc1`, -9.63% (inactive).
Then `N=c1oc2ccccc2cc1C(=O)N/N=C/c1ccccc1`, with 86.5% (active); and `COc1ccc(C(=O)Nc2cc(C)ccc2NC(=O)COc2ccccc2)cc1`, with -2.67% (inactive); and `O=C(NCCO)C(=O)NCC(c1ccc2c(c1)OCO2)N1CCN(c2ccc(F)cc2)CC1` (stereo not given), with -0.025% (inactive).
On to `O=C(COC(=O)c1ccncc1)Nc1ccc2c(c1)OCO2`, for which the inhibition was 8.05% (inactive).
Turning to `CC(C)C(=O)Nc1cccc(C(=O)Nc2ccc3c(c2)OCO3)c1`, the inhibition is 1.49% (inactive).
Then `COc1ccc(N(CC(=O)N/N=C/c2cccc3c2OCCO3)S(=O)(=O)c2ccc(NC(C)=O)cc2)cc1`, with -14.1% (inactive); and `CCC(Cc1ccccc1)NC(=O)C1CCCCC1` (stereo not given), with -7.47% (inactive).
For `O=C(CSc1nccc(=O)[nH]1)Nc1ccc(N2CCOCC2)c(Cl)c1` the value was 2.95% (inactive); for `COc1ccccc1-n1c(-c2cc(-c3ccco3)[nH]n2)n[nH]c1=S`, 3.44% (inactive); for `Nc1nc(NCc2ccccc2)n(-c2ccccc2)n1`, 4.17% (inactive).
As to `C/C(=N\Nc1nncc2ccccc12)c1ccc(Cl)c([N+](=O)[O-])c1`, the inhibition is 5.46% (inactive).
Then `CC(C)(C)c1cc(C(=O)N/N=C/c2ccc([N+](=O)[O-])s2)n[nH]1`, with 20.8% (inactive); and `CCN1CCCC1CNC(=O)Cn1cnc2ccc(S(=O)(=O)N3CCC(C)CC3)cc2c1=O` (stereo not given), with 3.55% (inactive); and `CCN(C(=O)COC(=O)CCC(=O)c1cccs1)C1CCCCC1`, with -2.61% (inactive).
As to `Cc1ccc(NS(=O)(=O)c2ccc(C(C)C)cc2)cc1S(=O)(=O)N1CCOCC1`, the inhibition is -8.64% (inactive).
With `CCC(CO)Oc1cc(NCc2ccccc2)c2ncn(C3CCCC3)c2c1` (stereo not given), the inhibition is -0.274% (inactive).
`CCOc1ccccc1NC(=O)Cn1nnc(C(=O)NCc2cccs2)c1N`: the inhibition was 19.3% (inactive).
In the case of `CCN(CC)c1ccc(S(=O)(=O)N2CCCCC2)cc1NC(=O)C1=COCCO1`, the inhibition is -1.53% (inactive).
Turning to `CCCOc1ccc(CNC(=O)C2CCN(c3nn4c(=O)cc(C)nc4s3)CC2)cc1`, the inhibition was 7.56% (inactive).
Then `CSCc1ccc(C(=O)Nc2cc(C)cc(C)c2)cc1`, with 72.8% (active); and `COc1ccc(C(=O)OCC(=O)c2cc(C)n(CC3CCCO3)c2C)cc1[N+](=O)[O-]` (stereo not given), with -17.7% (inactive); and `COc1ccc(-c2nc(-c3ccccc3)no2)c(OC)c1`, with 98% (active).
Regarding `COc1ccc(N=C(C)c2sc3ccccc3c2O)cc1`, the inhibition is 74% (active).
Then `CCOc1c2ccc(C(=O)NC3CCCc4ccccc43)cc2nn1CC` (stereo not given), with -8.27% (inactive); and `Cc1nc(C(=O)N2CCCC(C(=O)c3ccc(Cl)cc3)C2)cs1` (stereo not given), with -2.8% (inactive); and `CCc1ccc(Oc2coc3cc(O)ccc3c2=O)cc1`, with -15.7% (inactive).
Then `COc1cccc(/C=C/C(=O)OCC(=O)N2CCN(c3ccccc3)CC2)c1`, with -5.84% (inactive).
Then `CN(CCO)c1ccc(/C=N/Nc2nncc3ccccc23)cc1`, with 94.9% (active); and `Cc1c(Br)c([N+](=O)[O-])nn1CC(=O)N1CCN(Cc2ccccc2)CC1`, with -7.38% (inactive); and `CN1C(=O)CC(c2ccccc2)C1=O` (stereo not given), with 1.07% (inactive).

For orientation: inhibition means the relative decrease from the control value, in per cent.
